Only some compounds are listed: those with a hit (about 10% of all), similar ones and a draw of the others.
Pf growth 48h = P. falciparum growth inhibition at 48 hours (one generation); 310,000 compounds, 5.9% hits; P. falciparum luciferase growth in erythrocytes, 48 h; Potency, µM (top dose mostly 28.7 µM), inactives show at the highest dose activity change, negative = inhibition, hits mostly inhibitors; active = well fitted inhibition curve with a large enough effect; inconclusive = small, poorly fitted or top-dose-only effect, or another doubt; inactive = no such curve, though single readings can be large or run the other way; note: % is set by controls: 0 for no effect and ±100 for the full control effect
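Luciferase-expressing P. falciparum in infected erythrocytes (2% hematocrit, 0.1% parasitemia final) in RPMI 1640/0.5% Albumax were exposed to compound for 48 hours at 37 C, 5% CO2; growth read as luminescence.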
Pf growth 96h = inhibits malaria parasite growth, 96 h; P. falciparum luciferase reporter growth, 96 h; 320,000 compounds, 6.9% hits; Potency, µM (doses to about 28.7 µM), for inactives: at the highest dose activity change, negative = inhibition, hits mostly inhibitors; AID 504834; active = well fitted inhibition curve with a large enough effect; inconclusive = small, poorly fitted or top-dose-only effect, or another doubt; inactive = no such curve, though single readings can be large or run the other way; note: % is set by controls: 0 for no effect and ±100 for the full control effect
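Two parasite generations (96 h, 37 C, 5% CO2) of compound exposure in infected erythrocytes (0.05% parasitemia, 2% hematocrit). Luciferase-reporter P. falciparum; decreased luminescence indicates inhibited growth, aimed at apicoplast-acting delayed death.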
SARS PLpro yeast = SARS-CoV PLP inhibition in yeast. 330,000 compounds, 0.19% hits. S. cerevisiae expressing SARS-CoV PLpro, growth rescue. Potency, µM (highest dose often 32.9 µM), for inactives: top-dose activity, positive = growth rescue, usual class: activators; note: 0% is about no effect; nearly all actives have a fitted effect of over 55% in size
NS1 inh = influenza NS1 inhibition; 270,000 compounds, 0.4% hits; Potency, µM (highest dose often 46.1 µM), for inactives: at the top dose activity, positive = more growth; note: actives are rising curves; nearly all actives have a fitted effect of over 50% in size
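S. cerevisiae expressing influenza A NS1, grown in glucose, washed, then diluted 1:100 into pH 6.0 -URA galactose medium with 23 nl compound. Growth recovery read as OD600; NS1-free strain serves as control.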
* hit, by the source's call; u = inconclusive; x = no result shown. Unless noted, calls come from the whole dose curve. Potency is the fitted concentration of half-maximal effect.

SMILES	Pf growth 48h	Pf growth 96h	SARS PLpro yeast	NS1 inh
COc1ccc(/C=N/NC(=O)c2cc(-c3ccccc3OC)nc3ccccc23)cc1COC(C)=O	12µM*	1.9µM*	5%	16%
O=C(c1cc(S(=O)(=O)N2CCOCC2)ccc1F)N(CCc1ccccc1)Cc1ccccc1	9.3µM*	u	7%	x
CCC(C)NC(=O)C1CC(c2cccc(OC)c2)=NO1 (stereo unspecified)	9%	10µM*	-1%	0%
Nc1nc2c(ncn2[C@@H]2C=C[C@@H](CO)C2)c(=O)[nH]1	x	x	x	3%
COCC(=O)N1CCC(Oc2ccc(C(=O)NCc3cc(C)n(C)n3)cc2)CC1	6%	u	-5%	5%
COc1ccccc1-c1nn2c(-c3ccco3)nnc2s1	x	u	-9%	-58%
O=c1oc(-c2ccc(Br)cc2)nc2ccccc12	3%	5.9µM*	2%	-18%
COCc1cccc(C(=O)NC(c2ccccc2)c2ccccc2)c1	-21%	u	-1%	3%
Cc1ccc(-n2c(C)cc(/C=C3\NC(=O)NC3=O)c2C)c(C)c1	13µM*	13µM*	-4%	-2%
CN1CCN(C(=O)C2CCCCC2)CC1	-6%	-2%	x	x
CN(CC(=O)NCC1CCCCC1)CC(=O)Nc1ccc(F)cc1	u	-10%	1%	x
CC(OC(=O)CCCC(=O)Nc1ccccc1)C(=O)c1ccccc1 (stereo unspecified)	12%	24%	0%	-9%
O=C(NCc1ccc(F)c(F)c1)C1CCC(=O)N(CC2CCCCC2)C1 (stereo unspecified)	0%	13µM*	-2%	10%
COc1ccccc1CN1C(=NC(=O)C2CCCCC2)SC2CS(=O)(=O)CC21 (stereo unspecified)	23%	36%	11%	9%
CCc1ccc(NS(=O)(=O)c2ccc(C)c(C(=O)N3CCOCC3)c2)cc1	0%	u	-3%	8%
COC(=O)c1sc(NC(=S)NC(=O)c2ccccc2C)nc1C	45%	u	0%	9%
COc1ccc(Cl)cc1NS(=O)(=O)c1cccc(C(=O)NCC2(N(C)C)CCCCC2)c1	u	15µM*	-4%	-10%
COc1ccc(NC(=O)Cc2nnc(SCC(=O)Nc3nccs3)n2C)cc1	11%	3.3µM*	-6%	1%
C[C@]12CC[C@H]3[C@@H](CCC4=CC(=O)CC[C@@]43C)[C@@H]1CC[C@@H]2C(=O)CO	12µM*	9.3µM*	-6%	-12%
COc1ccc(CCNC(=O)CN(C)S(=O)(=O)c2ccc(Br)s2)cc1OC	-5%	1.9µM*	10%	-21%
COc1ccc(C(CC(=O)Nc2cc(OC)cc(OC)c2)n2cccc2)cc1 (stereo unspecified)	13µM*	u	17%	15%
O=C(c1ccccc1)N1CCN(c2ccc([N+](=O)[O-])c(NCc3cccnc3)c2)CC1	9.3µM*	u	0%	-6%
COc1cc(CC(=O)NC(c2ccccc2)c2ccccc2)cc(OC)c1OC	u	u	-5%	-26%
O=C(Nc1ccc(N2CCOCC2)cc1)c1cc(-n2cnnc2)ccc1Cl	10%	-10%	3%	5%
Cc1c(C(=O)Nc2ccccc2-c2ccccc2)cccc1[N+](=O)[O-]	-3%	-8%	4%	2%
SMILES	Pf growth 48h	Pf growth 96h	SARS PLpro yeast	NS1 inh
CN1CN(C)C(c2ccncc2)=C1c1ccncc1	1%	u	-5%	-15%
COc1ccc(C2c3[nH]c4ccccc4c3C[C@H]3C(=O)N(c4ccccc4C(=O)N4CCC[C@H]4C(=O)O)C(=O)N23)cc1 (stereo partly specified)	9.3µM*	u	4%	18%
CCOC(=O)c1cccc(C2=CC(=O)C[C@H](c3ccc(Cl)cc3)C2)c1	13µM*	u	1%	x
CCCN1CCN(CCCNC(=O)c2ccc3nc(N4CCC(C)CC4)sc3c2)CC1	4%	u	-7%	-7%
Fc1cccc(-c2cc3nc4c(c(N5CCOCC5)n3n2)CCCC4)c1	8.3µM*	u	-16%	-75%
Cc1cc(=O)oc(C)c1C(=O)Nc1ccc2ncccc2c1	9.3µM*	x	2%	3%
COc1ccc(CN(Cc2cccn2C)S(=O)(=O)c2cccc(C(F)(F)F)c2)cc1	12µM*	u	-4%	0%
O=C(CN1CCCC1c1cccs1)N1CCN(S(=O)(=O)c2ccccc2)CC1 (stereo unspecified)	-22%	u	2%	x
Cn1c(=O)oc2cc(S(=O)(=O)Nc3ccc(F)cc3)ccc21	-1%	-7%	0%	2%
O=C1CC(N(CCc2ccccc2)C(=S)Nc2ccccc2)C(=O)N1c1ccc(F)cc1 (stereo unspecified)	u	u	-2%	7%
CN(CC(=O)NC1CC1)S(=O)(=O)c1ccc(Br)cc1	8.3µM*	6%	x	16%
COC(=O)[C@@]1(Cc2ccc(OC)cc2)[C@H]2c3cc(C(=O)N4CCCC4)n(CCN4CCNC4=O)c3C[C@H]2CN1C(=O)c1ccccc1	1.9µM*	1.7µM*	6%	-2%
O=C(C1=C[C@H](c2csc3ccccc23)C[C@H](OCCCCO)O1)N1CCN(Cc2ccccc2)CC1	3.7µM*	2.3µM*	-2%	-8%
CCN(CC)CCCNC(=O)c1ccc(N2CCCCC2)c(NS(=O)(=O)c2ccc(C)cc2)c1	u	u	-1%	x
CC[C@H](C)Cc1cn([C@@H](CCCN=C(N)N)C(=O)NCCCCCCCCCCC(=O)N2CCNCC2)nn1	4.7µM*	u	6%	x
COc1ccc(C(=O)NCC(c2ccccc2)N2CCCC2)cc1S(=O)(=O)N1CCOCC1 (stereo unspecified)	u	u	2%	x
COc1cccc(NS(=O)(=O)c2c(C)cc(C)cc2C)c1	13µM*	u	-29%	-63%
NC(=O)c1ccccc1OCC(=O)c1ccc(Cl)cc1	4.1µM*	0%	4%	x
COc1cccc(CC(=O)Nc2cc(S(=O)(=O)N3CCOCC3)ccc2N2CCOCC2)c1	u	10µM*	1%	x
O=C(O)c1nn(-c2ccccc2-c2n[nH]c(=O)[nH]c2=O)c(=O)[nH]c1=O	30%	-4%	3%	3%
COc1ccc(OC)c(C(=O)/C=C/c2cccnc2)c1	u	7.4µM*	-39%	-12%
CCOC(=O)C1=C(C)NC2=C(C(=O)c3ccccc32)C1c1ccc([N+](=O)[O-])o1 (stereo unspecified)	13µM*	u	0%	0%
COc1cc(OC)c2c(C)c(Cl)c(=O)oc2c1	32%	10µM*	-3%	-4%
COc1ccc(CNc2ncc(-c3ccc(F)cc3)n2C)c2ccccc12	u	10µM*	1%	-10%
Cc1cccc(NC(NC(=O)c2cccnc2)C(Cl)(Cl)Cl)c1 (stereo unspecified)	u	13µM*	2%	23%
SMILES	Pf growth 48h	Pf growth 96h	SARS PLpro yeast	NS1 inh
CCCNc1c(NS(=O)(=O)c2ccc(OC)c(OC)c2)c(=O)oc2ccccc12	-6%	u	x	8%
Cc1ccccc1-n1c(SCc2csc(Nc3ccccc3)n2)nnc1-c1cccnc1	u	9.3µM*	-8%	5%
Cc1ccccc1NC(=O)Cc1nc(COC(=O)c2cccc(C)c2O)cs1	4%	-2%	-3%	-2%
CC(Nc1nc(-c2ccccc2)nc2ccccc12)c1ccccc1 (stereo unspecified)	u	0%	-23%	-5%
COc1ccc(CN2CC(=O)N(c3ccc(Cl)cc3)C2=S)cc1OC	13µM*	u	-1%	-4%
COc1ccc(NC(=O)COc2ccc(N(C)S(=O)(=O)c3ccc(Cl)cc3)cc2)cc1	12µM*	u	x	x

High-throughput results as filed in PubChem BioAssay.
